Screening data: PubChem BioAssay, National Center for Advancing Translational Sciences (NCATS)
Shown are actives, neighbours in structure and some others; about 1.8% of the full set was active somewhere.
12-LOX inh – blocks human arachidonate 12S-lipoxygenase | AID 1671190 | purified 12hLO, xylenol orange hydroperoxide absorbance | hit rate 1.1% among 580,000 | Potency, µM (top dose mostly 108 µM), inactives show at the top dose activity change, negative = inhibition, hits mostly inhibitors; note: potency is the fitted concentration of half-maximal effect; % is set by controls: 0 for no effect and ±100 for the full control effect
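Purified human 12hLO (150 nM final) in 25 mM Hepes, 0.01% Triton X-100, pH 7.0 was preincubated 15 min at room temperature with compound. Then 40 uM arachidonic acid was added, 30 min. Hydroperoxide was read by Fe-XO absorbance ratio 573/405 nm.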
hERG WT inh – inhibitors of human wildtype KCNH2 potassium channel; U2OS, BacMam KCNH2, thallium flux FluxOr; stronger effect = lower value; hit rate 0.37% among 340,000; AID 720551; activity change, % at 1.84 µM; Q12809;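 active = maximum activity change below -70%; inconclusive = maximum activity change between -70% and -50%; inactive = maximum activity change above -50%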; note: % is set by controls: 0 for no effect and ±100 for the full control effect
Target sequence (Q12809 whole entry, looked up): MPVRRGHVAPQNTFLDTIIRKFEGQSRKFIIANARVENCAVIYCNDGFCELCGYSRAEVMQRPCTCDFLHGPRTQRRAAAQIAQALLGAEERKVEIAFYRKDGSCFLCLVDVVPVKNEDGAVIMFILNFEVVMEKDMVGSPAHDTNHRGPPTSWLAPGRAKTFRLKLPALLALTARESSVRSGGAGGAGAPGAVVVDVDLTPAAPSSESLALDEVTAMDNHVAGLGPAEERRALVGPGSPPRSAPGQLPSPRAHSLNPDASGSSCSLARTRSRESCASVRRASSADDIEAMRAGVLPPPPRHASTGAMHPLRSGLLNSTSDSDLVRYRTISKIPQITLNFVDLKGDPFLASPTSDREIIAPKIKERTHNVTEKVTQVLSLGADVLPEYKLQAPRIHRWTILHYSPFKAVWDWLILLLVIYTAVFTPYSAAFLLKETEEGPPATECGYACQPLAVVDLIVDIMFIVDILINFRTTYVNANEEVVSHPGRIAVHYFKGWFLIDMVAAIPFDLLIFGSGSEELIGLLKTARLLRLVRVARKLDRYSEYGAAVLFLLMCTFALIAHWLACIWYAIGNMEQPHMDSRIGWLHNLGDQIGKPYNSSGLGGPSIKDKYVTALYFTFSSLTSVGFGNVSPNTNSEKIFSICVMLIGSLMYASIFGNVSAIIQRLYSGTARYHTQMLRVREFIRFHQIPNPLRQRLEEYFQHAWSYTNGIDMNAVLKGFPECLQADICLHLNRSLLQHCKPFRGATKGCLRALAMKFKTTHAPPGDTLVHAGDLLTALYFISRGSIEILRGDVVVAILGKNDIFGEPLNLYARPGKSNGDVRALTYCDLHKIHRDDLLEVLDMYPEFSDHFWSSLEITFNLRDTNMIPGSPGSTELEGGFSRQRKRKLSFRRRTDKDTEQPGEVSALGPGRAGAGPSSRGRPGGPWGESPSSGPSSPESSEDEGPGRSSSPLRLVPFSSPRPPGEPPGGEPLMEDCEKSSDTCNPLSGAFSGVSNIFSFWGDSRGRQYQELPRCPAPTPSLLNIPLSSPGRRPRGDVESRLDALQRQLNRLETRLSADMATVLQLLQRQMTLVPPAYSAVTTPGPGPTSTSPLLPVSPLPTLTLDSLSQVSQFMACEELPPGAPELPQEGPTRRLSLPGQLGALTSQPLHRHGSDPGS
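U2OS cells transduced with wild-type KCNH2 virus are loaded with FluxOr dye for 45 min, and thallium flux is measured in kinetic reads before and after stimulation buffer. Rate constants are normalized to DMSO controls.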
KCNH2 3.1 block – KCNH2 3.1 (human) potassium channel inhibition; U2OS KCNH2 3.1, thallium flux FluxOr; stronger effect = lower value; activity change, % (tested at about 1.8 µM); hit rate 0.95% among 340,000; AID 720553;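 active = maximum activity change below -70%; inconclusive = maximum activity change from -70% to -50%; inactive = maximum activity change above -50%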;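 note: thallium influx rate constant from kinetic fluorescence after stimulation buffer; % is set by controls: 0 for no effect and ±100 for the full control effect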
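Thallium flux read-out: FluxOr dye with Red40 quencher in HBSS/HEPES, 45 min at RT. Rate constants from kinetic reads were normalized to positive and negative DMSO controls. Cells: U2OS virally expressing the 3.1 isoform.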
A-T KAP1 phos – candidate therapy for ataxia-telangiectasia. F2112 A-T fibroblasts, KAP-1 phosphorylation AlphaLISA; neocarzinostatin DNA damage 30 min before lysis. Potency, µM (top dose mostly 57.5 µM), for inactives: at the highest dose activation, usual class: activators. hit rate 0.19% among 320,000; note: potency is the fitted concentration of half-maximal effect; % of control where 0% means no effect; nearly all actives have a fitted effect of over 45% in size
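hTERT-immortalized A-T patient fibroblasts (F2112), 500 cells/well in OPTI-MEM, 1% FBS, got compounds for 60 min, then NCS for 30 min at 37C. Lysates were then assayed for phospho-KAP-1 by AlphaLISA (anti-pKAP1 donor, anti-KAP1 acceptor beads), 6 hr at 25C.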
Numbers without * were called inactive; i = inactive; ? = inconclusive; / = no result shown; ! = not confirmed by another sample; [ ] = dose if it differs, or a comment. Unless noted, calls come from the whole dose curve; as a rule, active = well fitted curve in the direction sought with a large enough effect; inconclusive = small, poorly fitted or top-dose-only effect, or another doubt; inactive = no such curve, though single readings can be large; an effect the other way counts as inactive or inconclusive.

SMILES	12-LOX inh	hERG WT inh	KCNH2 3.1 block	A-T KAP1 phos
COc1ccccc1NC(=S)NC1CCC(CC2CCC(NC(=S)Nc3ccccc3OC)CC2)CC1 (centres undefined)	32µM*	6	9	3%
Cc1sc(NC(=O)CCCC(=O)O)c(C#N)c1C	-6%	-38	9	2%
CN(C)c1nc2c(c(=O)[nH]1)CCN(Cc1ccccc1Br)CC2	17%	/	/	/
Cc1cccc(NC(=O)CCNC(=O)C2CCCC2)c1C	-32%	/	/	/
O=C(/C=C/c1ccc(O)c(O)c1)c1ccc(S(=O)(=O)N2CCCCCC2)cc1	22µM*	-2	4	-7%
COCc1nn2c3c(cnc2c1-c1cccc(Cl)c1)C(=O)CC(c1cccs1)C3 (centres undefined)	-13%	/	/	/
O=C1NCCCCCN(C(=O)c2ccoc2)[C@H]2CCCC[C@@H]12	29%	/	/	/
Cc1ccc(C(=O)NCc2cc(-c3nn(C)c(=O)c4ccccc34)ccc2C)cc1	-8%	/	/	/
Cc1ccc(C(=O)NCC(=O)NCCc2c[nH]c3ccccc23)cc1	11%	/	/	/
CN(C)Cc1c(C(=O)N/N=C/c2ccc(OCc3c(F)cccc3Cl)cc2)nnn1-c1nonc1N	11%	-29	-86*	6%
Cc1cc(=O)n(CC(=O)N2CCCCC2C)c(-c2ccccc2)n1 (centres undefined)	-9%	/	/	/
COc1ccc(O)c(/C=N/NC(=S)NCCc2ccccc2)c1	?	-14	-26	-3%
CC(=O)c1cc(C(C)(C)C)cc(C(C)(C)C)c1	-4%	/	/	/
COc1ccc(C2CC(=O)N3CN(Cc4ccco4)CSC3=C2C#N)cc1 (centres undefined)	?	1	-10	-6%
CC1=C(C(=O)N(C)C)CC(CC(=O)NC(c2ccccc2)c2ccccc2)C(=O)N1CCC1=CCCCC1 (centres undefined)	?	1	1	/
N#Cc1ccccc1CNc1ccc(F)c(Cl)c1	1%	/	/	/
C=C(C)CSC1=C(C#N)C(c2ccccc2Cl)CC(=O)N1 (centres undefined)	22µM*	-4	3	10%
S=C1NC(c2cccs2)=CC(c2ccc(Br)cc2)N1 (centres undefined)	40µM*	0	-11	-2%
CCc1[nH]c2c(CNC(=O)c3n[nH]c4c3CCC4)cc(C)cc2c1C	93%	/	/	/
CCn1cc(CN2C[C@@H](COc3ccccc3)[C@H](C(N)=O)C2)cn1	42%	/	/	/
Cc1cc(SCc2ccc(Cl)cc2)nc2ccccc12	3%	/	/	/
Cc1sc2nc[nH]c(=S)c2c1-c1ccccc1	32µM*	?	15	10%
COc1cccc(-c2noc(C3CCCN(C(=O)CC(C)(C)C)C3)n2)c1 (centres undefined)	-1%	-87*	-22	-3%
Cc1nn2c(c1-c1ccccc1C(C)C)N(Cc1cccc(C(=O)O)c1)CCC2	0%[176 µM]	/	/	/
S=C(NCCCc1ccccc1)Nc1ccc(Br)cc1Cl	45µM*	/	/	/
SMILES	12-LOX inh	hERG WT inh	KCNH2 3.1 block	A-T KAP1 phos
CCCCN(C)Cc1cc(=O)oc2cc(C)c(O)cc12	-21%	/	/	/
CCCCn1c(-c2csc(C(C)C)c2)n[nH]c1=S	?	1	-5	4%
CCN(CC)C(=S)Sc1ccc([N+](=O)[O-])cc1	5.6µM*	/	/	/
CCC(Oc1ccc(F)cc1)C(=O)NCc1csc(-c2ccccc2)n1 (centres undefined)	43%	/	/	/
Cn1c(O)c(N=NC(=O)CNC(=O)/C=C/c2ccccc2)c2ccccc21	-4%	6	-184*	-8%
CCSC1=NC(C)(C)C=C(/C=C/c2ccc(Cl)cc2Cl)N1	40µM*	2	3	/
CCOC(=O)c1c(N2C(=O)CC(Sc3ccccc3C(=O)O)C2=O)sc2c1CCCC2 (centres undefined)	16µM*	-13	7	-1%
N#CC1=C(S)N(c2ccccc2)C(c2ccc(-c3ccc(Cl)c(Cl)c3)o2)NC1=O (centres undefined)	18µM*	3	-2	-5%
Cc1ccc(C(=O)N2CCC3(CC2)NC(=O)N(c2ccc(F)cc2)N3)cc1	3.2µM*	/	/	/
CCCCc1ccc(/C(C)=N/Nc2cc(N3CCOCC3)nc(C)n2)cc1	?	8	-82*	3%
COc1ccc(CN2CCC3(C2)C(=O)N(c2ccccc2)c2ccccc23)cc1 (centres undefined)	1%[6.33 µM]	/	/	/
